# Shown are actives, neighbours in structure and some others; about 10% of the full set was active somewhere.
# MmCpn inh: blocks the Methanococcus maripaludis chaperonin Mm-Cpn; purified Mm-Cpn ATPase, ADP Transcreener TR-FRET; Potency, µM (series often up to 76.9 µM), for inactives: at the highest dose activity, negative = inhibition, hits mostly inhibitors; hit rate 0.031% among 330,000; note: potency is the fitted concentration of half-maximal effect; nearly all actives have a fitted effect of over 80% in size
#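 25 nM Mm-CPN + cpd, 10 min 37°C; + 10 uM ATP, 30 min 37°C; buffer 30 mM Tris pH 7.4, 100 mM KCl, 5 mM MgCl2, 1 mM DTT; Transcreener ADP HTRF detection 30 min RT.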
# PLK1 PBD inh: blocks phosphopeptide binding to human PLK1 polo-box domain; Plk1 PBD binding of FITC phosphopeptide, fluorescence polarization; Potency, µM, inactives show max response, negative = inhibition, hits mostly inhibitors; hit rate 2.8% among 360,000; note: potency is the fitted concentration of half-maximal effect; series mostly up to about 57 µM; nearly all actives have a fitted effect of over 65% in size
# Target sequence (P53350 whole entry, looked up, the tested form may be a part): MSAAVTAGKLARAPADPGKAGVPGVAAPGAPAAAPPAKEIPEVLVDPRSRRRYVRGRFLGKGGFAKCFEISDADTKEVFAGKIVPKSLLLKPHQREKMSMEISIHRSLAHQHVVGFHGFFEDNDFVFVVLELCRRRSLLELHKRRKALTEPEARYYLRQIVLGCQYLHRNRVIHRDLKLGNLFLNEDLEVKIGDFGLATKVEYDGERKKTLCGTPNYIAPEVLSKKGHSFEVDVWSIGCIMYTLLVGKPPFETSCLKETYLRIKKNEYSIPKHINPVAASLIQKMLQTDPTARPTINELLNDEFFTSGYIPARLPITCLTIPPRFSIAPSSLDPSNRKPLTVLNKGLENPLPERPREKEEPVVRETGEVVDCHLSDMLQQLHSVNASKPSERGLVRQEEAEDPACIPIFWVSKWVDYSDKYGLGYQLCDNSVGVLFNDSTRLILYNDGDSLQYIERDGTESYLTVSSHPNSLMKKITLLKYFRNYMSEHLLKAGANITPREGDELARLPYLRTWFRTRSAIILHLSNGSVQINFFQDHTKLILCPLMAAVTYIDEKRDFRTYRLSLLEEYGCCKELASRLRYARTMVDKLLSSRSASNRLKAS
# VDR inhibitor: vitamin D3 receptor (human) inhibition; P11473; Potency, µM, for the others: max response, negative = inhibition, actives largely listed as inhibitors; VDR-SRC2-3 peptide fluorescence polarization, 2 h; hit rate 0.93% among 400,000; AID 504847; note: potency is the fitted concentration of half-maximal effect
#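 After 23 nl compound addition and a short centrifugation, plates sat for 2 hours at ambient temperature; polarization of fluorescence then indicated loss of VDR binding to peptide SRC2-3.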
# CCT chaperon mod: cytosolic chaperonin activity modulation | purified chaperonin ATPase assay, HTRF ADP detection, 30 min | activity change, % (test concentration not listed), hits read low | hit rate 0.3% among 360,000 | AID 651819; in the data active = activity change below about -30%
#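 Nucleotide hydrolysis assay: TRiC at 20–40 nM final (set by batch activity) with 10 uM ATP, 30 min at 37 °C, in presence of 76 uM compound. Detection by competitive ADP HTRF, 30 min ambient.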
# Sfp inh: Sfp phosphopantetheinyl transferase inhibition. Q9F4F7. Biochemical Sfp PPTase activity, qHTS. Potency, µM, without a hit: largest response in the series, negative = inhibition, most hits filed as inhibitors. hit rate 3.5% among 310,000. AID 1490;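 note: the enzyme is Sfp with the accession as filed and its product quenches rhodamine fluorescence; potency is the fitted concentration of half-maximal effect; 0% = enzyme reaction without inhibitor and -100% = no enzyme wells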
#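 Reaction rates are the 30-min fluorescence difference (ex 525, em 598 nm) in wells containing 15 nM Sfp, 5 uM rhodamine-CoA and 12.5 uM BHQ-2-YbbR at pH 7.6 with 10 mM MgCl2.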
# G9a block: inhibitors of human histone lysine methyltransferase G9a; Q96KQ7; hit rate 8.8% among 350,000; G9a H3K9 monomethylation, AlphaScreen, 2 h; Potency, µM (series often up to 102 µM), for inactives: at the top dose activity, negative = inhibition, actives largely listed as inhibitors; note: potency is the fitted concentration of half-maximal effect; nearly all actives have a fitted effect of over 75% in size
#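 AlphaScreen read-out: biotin-H3K9 peptide (500 nM) methylation by 20 nM enzyme with 20 uM SAM, 2 h at room temperature after 15 min compound preincubation; anti-monomethyl H3K9 antibody plus donor/acceptor beads, 10 min dark.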
# Numbers without * were called inactive; ? = inconclusive; . = no result shown; [ ] = remark or other dose. Unless noted, calls come from the whole dose curve; as a rule, active = well fitted curve in the direction sought with a large enough effect; inconclusive = small, poorly fitted or top-dose-only effect, or another doubt; inactive = no such curve, though single readings can be large; an effect the other way counts as inactive or inconclusive. Unless noted, % is set by controls: 0 for no effect and ±100 for the full control effect.
SMILES,MmCpn inh,PLK1 PBD inh,VDR inhibitor,CCT chaperon mod,Sfp inh,G9a block
COC(=O)CSCc1nc(-c2ccc(C(=O)OC)cc2)oc1C,.,.,12.7%,.,.,27.0%[59 µM]
O=C(CSc1ncc(-c2ccccc2)[nH]1)Nc1ccccc1F,1.6%,0.4%,3.1%,0.7,-0.6%,?
Cc1cc(C)cc(NC(=O)C2CCN(c3nccs3)CC2)c1,-1.0%,-22.3%,-12.2%,0.7,89.1µM*,8.7%
N[C@@H](C(=O)O)c1ccc(C(=O)O)c(C(=O)O)c1,.,.,1.0%,.,4.2%,32.3%[59 µM]
CC(=O)C1=C(C)Nc2ncnn2C1c1ccccc1OCc1ccccc1 (stereo not drawn),-4.1%,-0.9%,3.0%,0.1,-3.2%,-47.0%[59 µM]
O=C(CCC(=O)c1ccc(F)cc1)Nc1ccccc1Cl,1.7%,26.7µM*,-14.8%,-1.5,3.8%,12.5%[59 µM]
CCOc1ccccc1CNC(=O)c1cc2occc2n1C,-2.0%,3.3%,2.4%,0.3,-21.3%,25.1µM*
N#Cc1ccccc1S(=O)(=O)N1CCN(Cc2cccs2)CC1,.,-2.5%,.,0.7,.,.
CCOC(=O)/C=C1\Nc2ccccc2SC1=O,-2.5%,-13.3%,-18.1%,-2.3,-2.8%,14.0%[12.7 µM]
COc1ccc(C(=O)N2CCCC(N3CCN(c4ccccc4F)CC3)C2)c(OC)n1 (stereo not drawn),-1.0%,29.9µM*,?,1.5,-1.0%,-0.2%[0.501 µM]
O=C1/C(=C\c2cccc(O)c2O)SC(=S)N1Cc1ccccc1,-1.6%,2.99µM*,-29.3%,-6.5,39.8µM*,4.47µM*
COC1CCCN(Cc2nc(Cc3ccccc3F)no2)C1 (stereo not drawn),0.1%,-10.0%,15.7%,-2.5,26.2%,4.9%
Cc1cccc(C(=O)NCC(=O)OCc2cc(=O)n3nc(C4CCCCC4)sc3n2)c1,.,.,-2.7%,.,.,30.5%[59 µM]
CCOC(=O)c1cccc(NC(=O)CC(c2ccc(F)cc2)N2Cc3ccccc3C2=O)c1 (stereo not drawn),.,.,22.4%,.,.,-10.3%[59 µM]
Cn1c(=O)c(-c2ccccc2)nc2cnc(OCc3ccccc3)nc21,.,.,-16.4%,.,-4.7%,-4.4%[0.501 µM]
C=CCSc1nc2sc3c(c2c(=O)n1CC=C)CCc1ccccc1-3,0.9%,-24.1%,-2.8%,2.5,44.7µM*,5.8%[59 µM]
CCCCNC(=O)c1sc(=S)n2c1[nH]c(=O)c1ccccc12,-1.0%,26.7µM*,?,-1.0,-4.7%,?
CCCC(=O)N1CCCC(c2nc(-c3cccs3)no2)C1 (stereo not drawn),-1.8%,29.9µM*,-1.8%,-0.8,16.8%,21.3%[59 µM]
COc1ccc(CNc2nc(-c3ccc4c(c3)OCO4)nc3ccccc23)c(OC)c1,.,.,1.7%,.,?,-4.1%[0.501 µM]
CC(CCC(=O)Nc1nncs1)C(=O)O (stereo not drawn),-2.6%,-0.2%,-17.6%,-1.6,13.4%,8.3%[59 µM]
CC[C@@H](c1ccccc1)n1c(=O)n2n(c1=O)[C@H]1[C@H](O)[C@H]3O[C@@H]3/C(=N/OCc3ccccc3)[C@@H]1CC2,.,.,.,.,0.5%,.
COc1cc(OC)cc(C(=O)N2CCN(C3CCN(Cc4ccccc4)CC3)CC2)c1,1.7%,1.7%,15.0%,1.9,?,2.51µM*
OC(COC(c1ccc(F)cc1)c1ccc(F)cc1)CN1CCCC(C(F)(F)F)C1 (stereo not drawn),-2.6%,3.7%,-1.1%,-2.2,-24.2%,11.2µM*
Cc1ccc2nc(-c3ccccn3)cc(C(=O)NC3CCN(C)CC3)c2c1,-0.7%,.,.,.,15.4%,-1.4%[12.7 µM]
COc1cccc(C(=O)N2CCC(N3CC(C)OC(C)C3)CC2)c1 (stereo not drawn),1.4%,-8.7%,-14.8%,-0.5,-23.4%,2.82µM*
COCCCNC(=O)CSC1=Nc2ccccc2C2=NC(CCC(=O)NCc3ccccc3OC)C(=O)N12 (stereo not drawn),.,.,6.2%,.,.,22.1%[59 µM]
COc1ccccc1CNC(=S)Nc1ccc2nc(N3CCN(C)CC3)cc(C)c2c1,1.4%,-5.0%,6.9%,-2.0,56.2µM*,-9.8%[59 µM]
Cc1ccc(S(=O)(=O)NCC(=O)N2CCC(C)CC2)cc1,-2.4%,29.9µM*,-25.0%,0.1,10.0%,?
CSc1ccccc1NC(=O)COC(=O)c1c[nH]c(=O)[nH]c1=O,3.0%,-11.0%,-9.0%,-4.9,-2.9%,.
